Assay results from the supplement of paper PMC10849652.
Targets with a hit are over-represented here; the source holds about 8,800 in all. About 0.5% of all pairs of compound and target were hits.

How the values were obtained:
Assay in all cases: log2 fold change, soluble protein after heating vs DMSO (PISA); higher = thermal stabilisation; K562 lysate, 10 uM; active = over 0.2 and 3.5 SD of the protein, either way, in both replicates (recomputed)
lapatinib = compound: CS(=O)(=O)CCNCc1ccc(-c2ccc3ncnc(Nc4ccc(OCc5cccc(F)c5)c(Cl)c4)c3c2)o1 [lapatinib]
Method in brief: (§1)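 Thermal stability, expressed as log-two fold change relative to solvent controls, is given from duplicates. Crude K562 extract in PBS pH 7.4 with 1 mM MgCl2, at 1 mg/mL protein, was treated with 10 μM compound for 30 min and heated in aliquots for 3 min across 48°C-58°C. After pooling, adjustment to 0.5% NP-40 at 4°C and centrifugation at 21,000xg for 90 min, supernatant protein was measured by TMTpro 16plex LC-MS/MS with channel sums equalised.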

pictilisib = compound: CS(=O)(=O)N1CCN(Cc2cc3nc(-c4cccc5[nH]ncc45)nc(N4CCOCC4)c3s2)CC1 [pictilisib]
Method in brief: as §1

crizotinib = compound: C[C@@H](Oc1cc(-c2cnn(C3CCNCC3)c2)cnc1N)c1c(Cl)ccc(F)c1Cl [crizotinib]
Method in brief: as §1

[1] = compound: C[C@H](C1=CC=C(C=C1)C(=O)NC2=C3C=CNC3=NC=C2)N
Method in brief: as §1

duvelisib = compound: C[C@H](Nc1ncnc2nc[nH]c12)c1cc2cccc(Cl)c2c(=O)n1-c1ccccc1 [duvelisib]
Method in brief: as §1

gandotinib = compound: Cc1cc(Nc2cc(CN3CCOCC3)c3nc(C)c(Cc4ccc(Cl)cc4F)n3n2)n[nH]1 [gandotinib]
Method in brief: as §1

tozasertib = compound: Cc1cc(Nc2cc(N3CCN(C)CC3)nc(Sc3ccc(NC(=O)C4CC4)cc3)n2)n[nH]1 [tozasertib]
Method in brief: as §1

doramapimod = compound: Cc1ccc(-n2nc(C(C)(C)C)cc2NC(=O)Nc2ccc(OCCN3CCOCC3)c3ccccc23)cc1 [doramapimod]
Method in brief: as §1

bafetinib = compound: Cc1ccc(NC(=O)c2ccc(CN3CC[C@H](N(C)C)C3)c(C(F)(F)F)c2)cc1Nc1nccc(-c2cncnc2)n1 [bafetinib]
Method in brief: as §1

[2] = compound: Cc1cccc(CC(=O)N2CCc3c2ccc(-c2cn(C)c4ncnc(N)c24)c3F)n1
Method in brief: as §1

nilotinib = compound: Cc1cn(-c2cc(NC(=O)c3ccc(C)c(Nc4nccc(-c5cccnc5)n4)c3)cc(C(F)(F)F)c2)cn1 [nilotinib]
Method in brief: as §1

[3] = compound: Cc1nc(Nc2n[nH]c3c2CN(C(=O)N[C@H](CN(C)C)c2ccccc2)C3(C)C)c2sccc2n1
Method in brief: as §1

dasatinib = compound: Cc1nc(Nc2ncc(C(=O)Nc3c(C)cccc3Cl)s2)cc(N2CCN(CCO)CC2)n1 [dasatinib]
Method in brief: as §1

[4] = compound: Cc1ncc(-c2ccnc(Nc3ccc(S(C)(=O)=O)cc3)n2)n1C(C)C
Method in brief: as §1

[5] = compound: Cn1cc(-c2ccc3c(c2)CCN3C(=O)Cc2cccc(C(F)(F)F)c2)c2c(N)ncnc21
Method in brief: as §1

quisinostat = compound: Cn1cc(CNCC2CCN(c3ncc(C(=O)NO)cn3)CC2)c2ccccc21 [quisinostat]
Method in brief: as §1

tipifarnib = compound: Cn1cncc1[C@@](N)(c1ccc(Cl)cc1)c1ccc2c(c1)c(-c1cccc(Cl)c1)cc(=O)n2C [tipifarnib]
Method in brief: as §1

[6] = compound: NC(=O)Nc1cc(-c2cccc(F)c2)sc1C(=O)N[C@H]1CCCNC1
Method in brief: as §1

[7] = compound: NC(=O)c1cnc(N[C@@H]2CCCC[C@@H]2N)nc1Nc1cccc(-n2nccn2)c1
Method in brief: as §1

[8] = compound: NC1(c2ccc(-c3nc4ccn5c(=O)[nH]nc5c4cc3-c3ccccc3)cc2)CCC1
Method in brief: as §1

Measured: log2 fold change

ARAP1 (UniProt Q96P48)
UniProt Q96P48, sequence (Q96P48 whole entry, looked up): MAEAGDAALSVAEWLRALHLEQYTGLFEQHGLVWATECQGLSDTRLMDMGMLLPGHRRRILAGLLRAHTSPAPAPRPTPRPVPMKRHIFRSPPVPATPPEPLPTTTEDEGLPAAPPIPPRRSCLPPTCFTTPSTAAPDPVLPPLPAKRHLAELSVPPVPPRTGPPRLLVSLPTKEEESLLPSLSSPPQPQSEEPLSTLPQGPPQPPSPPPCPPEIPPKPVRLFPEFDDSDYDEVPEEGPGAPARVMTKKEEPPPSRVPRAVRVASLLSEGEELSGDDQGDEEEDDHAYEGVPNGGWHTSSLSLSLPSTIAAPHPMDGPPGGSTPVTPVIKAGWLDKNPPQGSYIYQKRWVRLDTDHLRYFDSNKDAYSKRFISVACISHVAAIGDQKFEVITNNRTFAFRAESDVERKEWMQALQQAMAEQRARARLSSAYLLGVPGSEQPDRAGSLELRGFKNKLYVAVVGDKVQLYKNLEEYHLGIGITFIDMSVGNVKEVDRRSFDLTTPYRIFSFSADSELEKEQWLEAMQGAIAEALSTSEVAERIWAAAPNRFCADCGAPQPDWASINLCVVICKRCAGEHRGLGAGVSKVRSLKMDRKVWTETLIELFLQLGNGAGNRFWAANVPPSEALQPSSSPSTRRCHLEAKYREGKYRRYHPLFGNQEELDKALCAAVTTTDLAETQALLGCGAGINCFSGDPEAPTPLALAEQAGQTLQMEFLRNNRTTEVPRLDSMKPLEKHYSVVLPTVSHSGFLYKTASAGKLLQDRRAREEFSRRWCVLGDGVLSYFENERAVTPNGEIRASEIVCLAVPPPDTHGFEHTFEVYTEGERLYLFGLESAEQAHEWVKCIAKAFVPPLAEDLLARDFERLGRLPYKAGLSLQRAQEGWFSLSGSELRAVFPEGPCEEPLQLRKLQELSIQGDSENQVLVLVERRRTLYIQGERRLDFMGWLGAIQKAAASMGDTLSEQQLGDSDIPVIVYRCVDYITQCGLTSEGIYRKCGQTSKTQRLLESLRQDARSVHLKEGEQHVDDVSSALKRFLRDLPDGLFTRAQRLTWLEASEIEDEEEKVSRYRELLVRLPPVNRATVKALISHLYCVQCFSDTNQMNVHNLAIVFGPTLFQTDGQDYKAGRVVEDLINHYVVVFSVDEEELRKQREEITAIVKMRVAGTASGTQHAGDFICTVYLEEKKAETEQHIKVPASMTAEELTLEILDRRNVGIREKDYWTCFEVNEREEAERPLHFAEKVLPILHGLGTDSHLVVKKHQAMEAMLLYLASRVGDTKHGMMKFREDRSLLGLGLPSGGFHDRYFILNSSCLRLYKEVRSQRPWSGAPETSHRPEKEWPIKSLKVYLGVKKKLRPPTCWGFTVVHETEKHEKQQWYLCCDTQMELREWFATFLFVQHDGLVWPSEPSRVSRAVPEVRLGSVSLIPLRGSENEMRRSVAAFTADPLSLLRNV
inactive: lapatinib -0.022 | pictilisib -0.046 | crizotinib -0.065 | [1] -0.03 | duvelisib -0.002 | gandotinib 0.014 | tozasertib -0.005 | doramapimod 0.063 | bafetinib -0.016 | [2] 0.034 | nilotinib -0.009 | [3] -0.029 | dasatinib -0.036 | [4] -0.032 | [5] 0.013 | quisinostat -0.072 | tipifarnib -0.041 | [6] 0.029 | [7] 0.006 | [8] 0.003

ADK (UniProt P55263)
UniProt P55263, sequence (P55263 whole entry, looked up): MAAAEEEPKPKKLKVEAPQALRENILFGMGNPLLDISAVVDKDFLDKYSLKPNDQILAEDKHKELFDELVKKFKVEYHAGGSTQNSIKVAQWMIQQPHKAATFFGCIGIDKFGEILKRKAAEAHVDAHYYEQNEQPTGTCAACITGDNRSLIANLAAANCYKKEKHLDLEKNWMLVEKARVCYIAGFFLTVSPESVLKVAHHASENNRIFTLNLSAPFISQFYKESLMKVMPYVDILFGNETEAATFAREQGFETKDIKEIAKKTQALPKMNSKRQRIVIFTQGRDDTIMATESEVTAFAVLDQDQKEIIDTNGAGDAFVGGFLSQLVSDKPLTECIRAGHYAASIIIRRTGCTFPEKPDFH
inactive: lapatinib 0.154 | pictilisib 0.169 | crizotinib 0.235 | [1] -0.007 | duvelisib 0.059 | tozasertib -0.005 | doramapimod 0.014 | bafetinib 0.292 | [2] -0.064 | nilotinib -0.028 | [3] 0.075 | dasatinib 0.463 | [4] 0.046 | [5] -0.005 | quisinostat -0.062 | tipifarnib 0.324 | [6] -0.023 | [7] -0.015 | [8] 0.016
active: gandotinib 0.532

ACSL4 (UniProt O60488)
inactive: lapatinib 0.008 | pictilisib 0.028 | crizotinib -0.042 | [1] -0.016 | duvelisib 0.026 | gandotinib -0.065 | tozasertib 0.002 | doramapimod 0.025 | bafetinib -0.093 | [2] -0.003 | nilotinib -0.011 | [3] 0.008 | dasatinib 0.004 | [4] 0.018 | [5] 0.02 | quisinostat -0.018 | tipifarnib -0.051 | [6] 0.029 | [7] -0.032 | [8] -0.074

ACACA isoform 4 (UniProt Q13085)
inactive: lapatinib -0.019 | pictilisib 0 | crizotinib -0.081 | [1] -0.001 | duvelisib 0.032 | gandotinib -0.068 | tozasertib 0.033 | doramapimod 0.045 | bafetinib -0.056 | [2] 0.061 | nilotinib -0.032 | [3] 0.004 | dasatinib -0.037 | [4] 0.028 | [5] 0.043 | quisinostat -0.024 | tipifarnib 0.081 | [6] 0.03 | [7] 0.01 | [8] -0.019

ARHGAP25 isoform 4 (UniProt P42331)
inactive: lapatinib 0.011 | pictilisib -0.024 | crizotinib -0.053 | [1] -0.011 | duvelisib 0.008 | gandotinib -0.024 | tozasertib -0.006 | doramapimod -0.005 | bafetinib -0.075 | [2] 0.081 | nilotinib -0.037 | [3] 0.039 | dasatinib -0.039 | [4] 0.022 | [5] 0.008 | quisinostat -0.115 | tipifarnib -0.016 | [6] 0.017 | [7] 0.028 | [8] -0.009

ACLY (UniProt P53396)
UniProt P53396, sequence (P53396 whole entry, looked up): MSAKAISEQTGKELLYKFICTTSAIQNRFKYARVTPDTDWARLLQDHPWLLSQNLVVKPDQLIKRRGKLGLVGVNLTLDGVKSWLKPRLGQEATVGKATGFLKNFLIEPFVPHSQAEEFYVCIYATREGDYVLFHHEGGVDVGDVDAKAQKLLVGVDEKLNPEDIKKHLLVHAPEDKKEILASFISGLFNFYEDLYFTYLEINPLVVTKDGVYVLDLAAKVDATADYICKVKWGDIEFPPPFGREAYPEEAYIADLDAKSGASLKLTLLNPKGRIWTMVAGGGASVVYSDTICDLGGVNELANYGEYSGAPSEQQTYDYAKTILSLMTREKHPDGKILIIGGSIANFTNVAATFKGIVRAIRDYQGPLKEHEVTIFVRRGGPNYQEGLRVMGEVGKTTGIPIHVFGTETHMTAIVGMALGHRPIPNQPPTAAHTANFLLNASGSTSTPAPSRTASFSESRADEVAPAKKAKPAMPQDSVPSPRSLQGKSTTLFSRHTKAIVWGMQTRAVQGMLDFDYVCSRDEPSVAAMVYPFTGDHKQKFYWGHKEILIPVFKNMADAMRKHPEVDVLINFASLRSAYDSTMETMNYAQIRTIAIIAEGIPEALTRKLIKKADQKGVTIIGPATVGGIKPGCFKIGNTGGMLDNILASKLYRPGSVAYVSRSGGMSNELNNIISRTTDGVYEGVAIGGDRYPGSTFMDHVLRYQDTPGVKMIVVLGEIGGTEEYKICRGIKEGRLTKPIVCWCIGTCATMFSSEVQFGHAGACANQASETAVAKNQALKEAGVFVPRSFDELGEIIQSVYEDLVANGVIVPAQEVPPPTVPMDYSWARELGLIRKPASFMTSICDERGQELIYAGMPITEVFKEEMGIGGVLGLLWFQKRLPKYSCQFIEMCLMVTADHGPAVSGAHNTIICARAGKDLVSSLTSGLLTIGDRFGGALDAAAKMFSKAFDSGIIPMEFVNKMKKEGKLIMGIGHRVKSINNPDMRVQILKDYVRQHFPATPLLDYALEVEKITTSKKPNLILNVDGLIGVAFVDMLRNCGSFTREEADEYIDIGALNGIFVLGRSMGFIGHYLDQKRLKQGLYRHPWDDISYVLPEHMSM
inactive: lapatinib -0.011 | pictilisib -0.009 | crizotinib -0.005 | [1] -0.025 | duvelisib 0.012 | gandotinib 0.01 | tozasertib 0.003 | doramapimod 0.015 | bafetinib 0.008 | [2] 0.013 | nilotinib -0.005 | [3] -0.016 | dasatinib -0.026 | [4] -0.005 | [5] 0.021 | quisinostat 0.002 | tipifarnib 0.016 | [6] -0.004 | [7] 0.018 | [8] 0.014

AP4B1 (UniProt Q9Y6B7)
inactive: lapatinib 0.064 | pictilisib -0.142 | crizotinib 0.025 | [1] -0.106 | duvelisib -0.058 | gandotinib -0.023 | tozasertib -0.011 | doramapimod 0.019 | bafetinib -0.079 | [2] 0.135 | nilotinib 0.023 | [3] 0.011 | dasatinib 0.032 | [4] -0.013 | [5] 0.027 | quisinostat 0.018 | tipifarnib -0.051 | [6] 0.1 | [7] 0.028 | [8] 0.007

AGO4 (UniProt Q9HCK5)
inactive: lapatinib 0.013 | pictilisib -0.076 | crizotinib -0.01 | [1] -0.113 | duvelisib 0.014 | gandotinib 0.048 | tozasertib -0.001 | doramapimod -0.014 | bafetinib -0.004 | [2] 0.002 | nilotinib -0.152 | [3] 0.07 | dasatinib 0 | [4] 0.004 | [5] -0.022 | quisinostat -0.037 | tipifarnib 0.005 | [6] 0.015 | [7] 0.014 | [8] -0.002

ACADM isoform 2 (UniProt P11310)
UniProt P11310, sequence (P11310 whole entry, looked up): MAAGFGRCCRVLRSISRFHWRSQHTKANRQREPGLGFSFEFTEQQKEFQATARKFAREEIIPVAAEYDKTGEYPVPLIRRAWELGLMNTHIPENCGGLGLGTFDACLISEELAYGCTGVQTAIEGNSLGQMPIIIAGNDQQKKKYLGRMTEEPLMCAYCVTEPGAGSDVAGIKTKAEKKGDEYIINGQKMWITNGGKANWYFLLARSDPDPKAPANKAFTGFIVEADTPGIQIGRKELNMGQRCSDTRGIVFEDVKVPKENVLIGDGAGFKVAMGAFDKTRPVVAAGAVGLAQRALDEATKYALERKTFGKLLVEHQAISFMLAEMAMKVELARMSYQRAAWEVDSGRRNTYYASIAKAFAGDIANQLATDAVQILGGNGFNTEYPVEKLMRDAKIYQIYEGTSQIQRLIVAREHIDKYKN
inactive: lapatinib -0.007 | pictilisib -0.009 | crizotinib -0.042 | [1] -0.007 | duvelisib -0.007 | gandotinib 0.029 | tozasertib 0.029 | doramapimod -0.03 | bafetinib 0.024 | [2] -0.01 | nilotinib -0.031 | [3] -0.008 | dasatinib -0.041 | [4] -0.009 | [5] 0.001 | quisinostat 0.009 | tipifarnib -0.021 | [6] -0.027 | [7] -0.033 | [8] -0.091

AIP (UniProt O00170)
UniProt O00170, sequence (O00170 whole entry, looked up): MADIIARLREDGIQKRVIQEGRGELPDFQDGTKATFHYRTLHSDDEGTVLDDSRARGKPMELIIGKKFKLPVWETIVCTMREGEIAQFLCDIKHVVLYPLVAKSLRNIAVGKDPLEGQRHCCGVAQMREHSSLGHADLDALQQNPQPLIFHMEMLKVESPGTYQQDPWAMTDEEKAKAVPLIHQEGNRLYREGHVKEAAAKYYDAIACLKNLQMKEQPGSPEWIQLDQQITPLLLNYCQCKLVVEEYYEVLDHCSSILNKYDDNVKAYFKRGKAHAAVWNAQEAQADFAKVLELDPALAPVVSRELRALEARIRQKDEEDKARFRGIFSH
inactive: lapatinib -0.004 | pictilisib -0.026 | crizotinib 0.021 | duvelisib -0.031 | gandotinib -0.019 | tozasertib -0.012 | doramapimod -0.022 | bafetinib 0.055 | [2] -0.043 | nilotinib 0.024 | [3] -0.001 | dasatinib 0.018 | [4] 0.028 | [5] 0.008 | quisinostat 0.007 | tipifarnib 0.027 | [6] -0.011 | [7] -0.016 | [8] 0.024
active: [1] 0.41

AMPD3 isoform 4 (UniProt Q01432)
UniProt Q01432, sequence (Q01432 whole entry, looked up): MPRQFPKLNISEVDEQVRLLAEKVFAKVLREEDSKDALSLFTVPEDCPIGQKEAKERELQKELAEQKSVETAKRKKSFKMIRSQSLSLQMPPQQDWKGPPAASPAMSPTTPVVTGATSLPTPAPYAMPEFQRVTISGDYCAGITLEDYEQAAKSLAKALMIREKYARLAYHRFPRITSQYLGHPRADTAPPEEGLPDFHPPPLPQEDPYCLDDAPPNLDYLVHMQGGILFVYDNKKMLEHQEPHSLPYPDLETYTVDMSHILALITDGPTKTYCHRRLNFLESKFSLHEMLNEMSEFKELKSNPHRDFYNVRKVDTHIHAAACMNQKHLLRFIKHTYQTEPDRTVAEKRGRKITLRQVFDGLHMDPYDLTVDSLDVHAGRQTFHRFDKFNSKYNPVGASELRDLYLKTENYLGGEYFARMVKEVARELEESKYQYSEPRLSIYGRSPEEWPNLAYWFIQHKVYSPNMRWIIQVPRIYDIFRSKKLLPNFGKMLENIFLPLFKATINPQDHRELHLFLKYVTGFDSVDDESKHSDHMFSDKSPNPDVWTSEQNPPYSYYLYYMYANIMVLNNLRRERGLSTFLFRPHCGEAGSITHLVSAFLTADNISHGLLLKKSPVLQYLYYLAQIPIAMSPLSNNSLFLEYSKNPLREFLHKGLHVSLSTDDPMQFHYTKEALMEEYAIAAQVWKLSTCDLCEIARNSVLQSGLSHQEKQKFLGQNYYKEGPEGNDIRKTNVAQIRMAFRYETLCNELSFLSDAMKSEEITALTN
inactive: lapatinib 0.037 | pictilisib -0.015 | crizotinib 0.014 | [1] 0.109 | duvelisib -0.053 | gandotinib -0.057 | tozasertib 0.001 | doramapimod 0.002 | bafetinib -0.002 | [2] -0.047 | nilotinib -0.002 | [3] 0.027 | dasatinib 0.014 | [4] -0.021 | [5] -0.013 | quisinostat 0.038 | tipifarnib 0.032 | [6] -0.012 | [7] -0.017 | [8] 0.012

ARAF (UniProt P10398)
UniProt P10398, sequence (P10398 whole entry, looked up): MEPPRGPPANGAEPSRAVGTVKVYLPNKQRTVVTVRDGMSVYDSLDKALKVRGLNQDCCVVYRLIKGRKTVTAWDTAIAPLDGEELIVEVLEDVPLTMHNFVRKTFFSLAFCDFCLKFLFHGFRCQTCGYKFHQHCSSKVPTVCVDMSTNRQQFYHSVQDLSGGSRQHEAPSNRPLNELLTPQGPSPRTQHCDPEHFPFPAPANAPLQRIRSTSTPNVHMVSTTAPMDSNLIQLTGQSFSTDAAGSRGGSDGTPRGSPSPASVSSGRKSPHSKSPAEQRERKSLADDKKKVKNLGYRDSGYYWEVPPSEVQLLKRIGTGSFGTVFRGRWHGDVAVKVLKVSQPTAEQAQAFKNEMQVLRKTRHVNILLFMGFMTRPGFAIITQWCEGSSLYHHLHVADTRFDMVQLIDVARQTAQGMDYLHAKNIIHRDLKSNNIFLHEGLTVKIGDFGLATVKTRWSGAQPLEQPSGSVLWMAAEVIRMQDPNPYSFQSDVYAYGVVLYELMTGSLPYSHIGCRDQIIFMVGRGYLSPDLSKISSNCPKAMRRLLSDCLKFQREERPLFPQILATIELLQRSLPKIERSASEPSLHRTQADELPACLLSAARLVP
inactive: lapatinib -0.019 | pictilisib 0.011 | crizotinib -0.041 | [1] -0.045 | duvelisib -0.025 | gandotinib -0.077 | tozasertib -0.007 | doramapimod 0.006 | bafetinib -0.047 | [2] -0.031 | nilotinib -0.005 | [3] 0.018 | dasatinib 0.16 | [4] 0.022 | [5] 0.02 | quisinostat -0.069 | tipifarnib -0.023 | [6] 0.011 | [7] 0.018 | [8] -0.012

ASNS (UniProt P08243)
inactive: lapatinib -0.019 | pictilisib -0.012 | crizotinib -0.042 | [1] 0.013 | duvelisib -0.001 | gandotinib -0.051 | tozasertib 0.011 | doramapimod -0.01 | bafetinib -0.033 | [2] 0.002 | nilotinib -0.004 | [3] -0.008 | dasatinib -0.039 | [4] -0.018 | [5] 0.025 | quisinostat 0.027 | tipifarnib 0.017 | [6] 0.027 | [7] -0.01 | [8] -0.028

ACSL1 (UniProt P33121)
inactive: lapatinib -0.03 | pictilisib -0.094 | crizotinib -0.115 | [1] 0.021 | duvelisib 0.043 | gandotinib -0.049 | tozasertib 0.033 | doramapimod 0.053 | bafetinib -0.038 | [2] 0.061 | nilotinib -0.004 | [3] -0.002 | dasatinib -0.132 | [4] 0.013 | [5] 0.05 | quisinostat 0.007 | tipifarnib -0.013 | [6] 0.034 | [7] -0.025 | [8] -0.04
